Assay results published in PubChem BioAssay (Tox21).
Inconclusive results are not listed. A number with no mark means an inactive call. Calls come from the whole dose curve; as a rule, active = well fitted activation curve with a large enough effect in the signal ratio in the repeat runs (not every such curve was filed as active); inconclusive = weak or mixed curves, or effect the other way; inactive = flat fitted curve, though single readings scatter; the % refers to the signal ratio.

Experiment: qHTS assay to identify small molecule agonists of the endoplasmic reticulum stress response signaling pathway (AID 1159516)
Conditions: ESRE-bla HeLa, ER stress beta-lactamase reporter, 5 h; series mostly up to 61 µM; activation: at the top concentration
Excerpt: National Center for Advancing Translational Sciences [NCATS]
NIH Chemical Genomics Center [NCGC]
U.S. Environmental Protection Agency [EPA]
National Institutes of Environmental Health Sciences [NIEHS]
National Toxicology Program [NTP]
U.S. Food and Drug Administration [FDA]
Endoplasmic Reticulum (ER) plays an important role in cellular signaling, protein folding/maturation, stress response, lipid biosynthesis, calcium storage and release etc. Under stress conditions, proteins in ER misfold or unfold, and leading to the expression of ER stress responsive genes. ER stress has been associated with a variety of pathophysiological conditions such as cancer, inflammation, neurodegenerative diseases, diabetes, ischemic heart disease etc. To identify the compounds that induce ER stress response, an ER stress reporter cell line, CellSensor ESRE-bla HeLa (Life Technologies, Carlsbad, CA) containing a beta-lactamase reporter gene under control of the Endoplasmic reticulum Stress Response Element (ESRE) was used to screen Tox21 10K compound library.
Tox21 Assay Protocol Summary:
ESRE-bla HeLa cells were dispensed at 1,500 cells/6 uL of assay medium per well into black wall/clear-bottom 1536-well plates using a Multidrop Combi (ThermoFisher Scientific, Waltham, MA) dispenser. After the assay plates were incubated at 37 C and 5% CO2 for an overnight, 23 nL of compounds dissolved in DMSO, positive controls or DMSO only was transferred to the assay plate by a Pintool station (Kalypsys, San Diego, CA). The assay plates were incubated at 37 C and 5% CO2 for 5 hr. One uL of LiveBLAzer B/G FRET substrate (Life Technologies) was added using a Flying Reagent Dispenser (Aurora Discovery, San Diego, CA) and the plates were incubated at room temperature for 2 hr. Fluorescence intensity (405 nm excitation, 460 nm and 530 nm emissions) was measured using an Envision plate reader (PerkinElmer, Shelton, CT).
% is set by controls: 0 for no effect and ±100 for the full control effect.

Row | Structure (SMILES) | activation
1 | O=C(C(=O)c1ccccc1)c1ccccc1 | -0.537%
2 | C=CCNc1nc(NCC=C)nc(N2CCN(C(c3ccc(F)cc3)c3ccc(F)cc3)CC2)n1 | 13.1%
3 | CCCOCCOCCO | -0.257%
4 | Nc1nccs1 | -6.37%
5 | O=C(CCCN1CCC(O)(c2ccc(Br)cc2)CC1)c1ccc(F)cc1 | -0.0488%
6 | CCOCCn1c(C2CCN(CCc3ccc(C(C)(C)C(=O)O)cc3)CC2)nc2ccccc21 | 0.0546%
7 | C=CC(C)(O)CCCC(C)CCCC(C)CCCC(C)C (stereo not given) | 0.811%
8 | CC(C)OCC1CO1 (stereo not given) | -0.363%
9 | C/C=C/C=C/CCCCCCCO | -5.07%
10 | CCC(=O)Oc1ccc(/C(CC)=C(\CC)c2ccc(OC(=O)CC)cc2)cc1 | -5.87%
11 | C[N+]1(C)CCC(=C(c2ccccc2)c2ccccc2)CC1 | -6.45%
12 | CCCCOC(=O)CCS | 5.62%
13 | CCc1nn(CCCN2CCN(c3cccc(Cl)c3)CC2)c(=O)n1CCOc1ccccc1 | -5.97%
14 | CCN(Cc1cccc(S(=O)(=O)O)c1)c1ccc(C(=C2C=CC(=[N+](CC)Cc3cccc(S(=O)(=O)[O-])c3)C=C2)c2ccccc2)cc1 | -0.276%
15 | Cc1cc(OI)c(C(C)C)cc1-c1cc(C(C)C)c(OI)cc1C | 2.3%
16 | CO[Si](C)(OC)OC | -0.811%
17 | CC1CN(c2cc3c(cc2F)c(=O)c(C(=O)O)cn3-c2ccc(F)cc2F)CCN1 (stereo not given) | -0.328% [at 6.95 µM]
18 | CCCCCCCC/C=C\CCCCCCCC(=O)OC | 0.126%
19 | CC(=O)OCC(=O)[C@H]1CC[C@H]2[C@@H]3CCC4=CC(=O)CC[C@]4(C)[C@H]3CC[C@]12C | -1.93%
20 | COC(=O)c1cc(S(N)(=O)=O)ccc1OC | 0.396%

Row | Structure (SMILES) | activation
21 | CCCCCCCCCOC(C)=O | -0.606%
22 | CC(=O)Oc1ccc(C(=C2CCCCC2)c2ccc(OC(C)=O)cc2)cc1 | -3.87%
23 | C/C(=N/NC(=O)c1ccncc1)C(=O)O | 1.08%
24 | C[C@@H]1C[C@H]2[C@@H]3CCC4=CC(=O)C=C[C@]4(C)[C@@]3(F)[C@@H](O)C[C@]2(C)[C@@]1(O)C(=O)CO | -0.447% [at 78.8 µM]
25 | CC1C2CC(CC2C2CCCC(O)C2)C1(C)C (stereo not given) | 3.53%
26 | COC(=O)CC(=O)C(C)(C)C | -0.854%
27 | CCc1c2c(nc3ccc(OC(=O)N4CCC(N5CCCCC5)CC4)cc13)-c1cc3c(c(=O)n1C2)COC(=O)[C@]3(O)CC | 9.06%
28 | Cc1ccnc2ccccc12 | -0.85%
29 | CN1CCN(c2c(F)cc3c(=O)c(C(=O)O)cn4c3c2OCN4C)CC1 | 0.697% [at 28.5 µM]
30 | Cc1nc2ccccn2c(=O)c1CCN1CCC(C(=O)c2ccc(F)cc2)CC1 | 1.98%
31 | CC(=O)Nc1ccc(N)cc1 | -1.31% [at 78.8 µM]
32 | CC(=O)Nc1ccccc1C | -2.82% [at 78.8 µM]
33 | N#C[C@@H]1C[C@@H]2C[C@@H]2N1C(=O)[C@@H](N)C12CC3CC(CC(O)(C3)C1)C2 | 3.08%
34 | CCn1nc(C)c2c1C(=O)NCC(c1ccc(O)cc1)=N2 | -3.31%
35 | Cn1c(=O)c2c(ncn2CC(=O)O)n(C)c1=O | 1.61%
36 | CC[C@@H]([C@H](C)O)n1ncn(-c2ccc(N3CCN(c4ccc(OC[C@@H]5CO[C@@](Cn6cncn6)(c6ccc(F)cc6F)C5)cc4)CC3)cc2)c1=O | -1.34%
37 | O=C(O)c1cccnc1C(=O)O | 3.09%
38 | CCCCC(=O)O[C@]1(C(=O)CO)[C@@H](C)C[C@H]2[C@@H]3CCC4=CC(=O)C=C[C@]4(C)[C@@]3(F)[C@@H](O)C[C@@]21C | -6.44%
39 | O=C(O)C(Cc1cc(I)c(O)c(I)c1)c1ccccc1 (stereo not given) | -2.82%
40 | O=C1NCCN1 | -0.748%
